# Data reported in ChEMBL document CHEMBL4513216, “Probing the Open Global Health Chemical Diversity Library for Multistage-Active Starting Points for Next-Generation Antimalarials” (ACS Infect Dis, 2020).
# About 2,700 (4%) of roughly 68,000 compounds showed an effect of 50% or more. Many of the other results were omitted from the sample, so strong results are more common in it than they were.
# Test system: Plasmodium berghei
# Assay: Screen against P. berghei liver stage (PbLuc), transformed with Luciferase, at 2uM
# Assay type: functional, HepG2
# Conditions: tested at 2 uM
row,Compound,INHIBITION
1,CN(C)C(=O)N1CCC2(CC1)CN(CC1CC1)CC21CCNC1=O (configuration not stated),35.89%
2,CN1CCCC(c2nc3c([nH]2)CC(C)(C)CNC3=O)C1 (configuration not stated),-3.25%
3,O=C(NCCCO)c1nnsc1-c1ccc(Cl)cc1,34.52%
4,COc1ccccc1CC(=O)N1CCCC(n2nc(C)cc2C)C1 (configuration not stated),-7.5%
5,Cc1nn(C)c(C)c1C(=O)NN1CCOCC1,27.88%
6,Cc1nc(C)n(Cc2cccc(NC(=O)N(C)CCC(C)O)c2)n1 (configuration not stated),-3.2%
7,Cc1nc(C)c(CN2CCC(N(C)Cc3nnc(C4CC4)o3)C2)s1 (configuration not stated),37.9%
8,O=C(C1=CCCC1)N1CCC[C@]2(C[C@@H](OCc3ccccn3)CO2)C1,3.72%
9,CCOc1ncccc1C(=O)NC1CC(=O)N(CC(F)(F)F)C1 (configuration not stated),-27.19%
10,CCC(=O)Nc1cccc(C(=O)NCCC2=CSC3=NCCCN23)c1,-17.86%
11,Cc1noc2nc(C3CCN(CC4CCCCC4)CC3)cc(C(F)F)c12,-7.7%
12,CN(CCCc1cnn(C)c1)Cc1cc2n(n1)CCNC2,19.66%
13,O=C(Nc1cccc(Cl)c1)c1nn(C2CCS(=O)(=O)C2)c2c1CCCC2 (configuration not stated),21.33%
14,COc1ccccc1C1CCCN1CC(=O)N1CCC(C(N)=O)CC1 (configuration not stated),50.32%
15,CCCc1nnsc1C(=O)N1CCN(CC(C)O)CC1 (configuration not stated),-47.97%
16,CCOC1COC2(CCN(Cc3ccc4c(c3)OCO4)CC2)C1 (configuration not stated),-59.24%
17,COCCN1CCc2cc(C(=O)NCC3CC3)c(NC(C)C)nc2CC1,25.35%
18,CCCc1nc(NCc2c(C)nn(CCC)c2C)c2cnn(C)c2n1,32.53%
19,N#Cc1ccc(CN2CCN(Cc3ccncc3Cl)CC2=O)cc1,26.27%
20,CN(C)c1ncncc1NC(=O)Cc1c[nH]c2ccc(F)cc12,10.04%
21,COc1cccc(CC2(C(=O)O)CCN(c3ccc(Cl)cn3)CC2)c1,7.67%

row,Compound,INHIBITION
1,O=C(CCNc1ncccn1)NCc1csc(Br)c1,33.47%
2,Cn1cnnc1S(=O)(=O)C1CCN(C(=O)c2ccco2)CC1,31.78%
3,N[C@@H]1CCC[C@@H](Oc2ccc(F)cc2Oc2cccc(F)c2)[C@@H]1O,35.73%
4,CN(Cc1cccc(C#N)c1)C(=O)C1CC(c2cccc(F)c2)=NO1 (configuration not stated),17.47%
5,CCN1CCCC(O)(CNCc2ccncc2)C1 (configuration not stated),50.02%
6,CCn1cnnc1C1CCN(C(=O)c2cccc(OC)c2OC)CC1,66.2%
7,C1=CCN(c2nc(CC3CC3)nc3c2CCN(C2CCOCC2)CC3)C1,-59.35%
8,Cc1cc(CNc2ccc3nc(C4CC4)sc3c2)no1,53.63%
9,CNC(=O)NC(=O)CCN1CCN(c2nccs2)CC1,27.2%
10,Cc1nc(C2CCCN2C(=O)Cc2ccc3c(c2)OCO3)nc(O)c1C (configuration not stated),22.39%
11,Cc1csc(CCNc2ccc(C#N)cn2)n1,20.29%
12,Cc1cc(NC(=O)C(C)Nc2cccc(COCc3ccco3)c2)no1 (configuration not stated),21.57%
13,O=C1[C@H]2CN(CC3CCOCC3)C[C@H]2CN1Cc1cccc(F)c1,14.13%
14,Cc1noc(CN2CCCC(Cn3nc(C)nc3C)C2)n1 (configuration not stated),72.31%
15,CCn1cnnc1CCNC(=O)c1ccc(Br)cc1F,-13.8%
16,CN(C)c1nccc(N2CCO[C@H]3CN(Cc4ccsc4)C[C@H]32)n1,-33.63%
17,CCn1nc(C)cc1S(=O)(=O)N1CCC2(CCCN(C(C)C)C2=O)C1 (configuration not stated),55.36%
18,CN1CC2(CCN(C(=O)c3ccc4c(=O)n(C)cnc4c3)C2)OC1=O (configuration not stated),52.03%
19,CSc1ccccc1NC(=O)C1CSc2ncc(C)c(=O)n2C1 (configuration not stated),-35.92%
20,CN1CCN(Cc2cccc(NCc3ncc[nH]3)c2)CC1,8.37%
21,O=C(CCC1CCCC1)NCCn1nc(C2CCNC2)c2cccnc21 (configuration not stated),34.24%

row,Compound,INHIBITION
1,Cc1cc(NCc2cc(C)oc2C(F)(F)F)n2nc(C)cc2n1,51.77%
2,Cc1ccc(C(=O)CCC(=O)N2CCC(c3nncn3C)CC2)cc1,54.85%
3,Cc1n[nH]c(C)c1CCCNCc1cn(CCC(N)=O)c2ccccc12,42.2%
4,Cc1ccc(Oc2ncccc2C(=O)N(C)CCCN(C)C)c(C)c1,32.85%
5,CC(C)NC(=O)O[C@H]1COCCN(c2nc3ccccc3s2)C1,41.93%
6,Nc1ncc(CN2C[C@H](C3CC3)[C@@H](N)C2)cn1,64.38%
7,O=S1(=O)CCCN1Cc1coc(-c2cccs2)n1,21.33%
8,Cn1ncc2c1CCCC2NCc1cccc(C(F)(F)F)c1 (configuration not stated),13.24%
9,CCC(CC)n1nc(C)cc1NC(=O)C1CCCO1 (configuration not stated),53.61%
10,CCc1nnc(CN(CC)C(=O)C2CC(=O)N(CC)C2)o1 (configuration not stated),6.84%
11,c1sc(C2CCCCC2)nc1CN1CCn2c(nnc2C2CC2)C1,28.65%
12,COC(=O)[C@H](C)NC(=O)Cn1ccc2ccc(F)cc21,0.08%
13,CN1C(=O)C2(CCCN(C(=O)c3cccnc3O)C2)c2ccccc21 (configuration not stated),-23.27%
14,Cc1cc(C(=O)N2CCc3nc(C4CCCCN4)ncc3C2)cs1 (configuration not stated),12.8%
15,Cc1cc(CNC(=O)CC2CN(C(=O)OC(C)(C)C)C2)ccc1F,21.97%
16,COC(=O)c1cc(C(=O)N2CCN(C)CC2)n(-c2ccccc2)n1,15.4%
17,CC(C)c1nc(CS(=O)(=O)Cc2noc(C3CC3)n2)cs1,53.12%
18,COCCC(=O)N1CC[C@H]2O[C@@H](C)C[C@H]2C1,26.31%
19,Cc1cc(C)c(CNC(=O)C2CCN(c3cnccn3)CC2)c(=O)[nH]1,-7.02%
20,COC(=O)COc1nc(CC(C)C)c2c(c1C#N)CCCC2,26.06%
